The values that follow come from PubChem BioAssay AID540332 (The Scripps Research Institute Molecular Screening Center, 2011).

The test system of the assay is Potassium Channel KATP. Description: selectivity profile across receptors and CYP450s – biochemical, Ricerca HitProfilingScreen, CYP450, set 2, selectivity assay for S1P4 agonist project, profiling panel (AID 540332). As to conditions: at 30 µM; active compounds read high.

Molecules are shown by their SMILES. Unmarked numbers belong to inactive results. How the calls were made is not given here.

As a reminder, the inhibition is the relative decrease from the control value, in per cent. Regarding `COCCN=C1S/C(=C\c2cc(C)n(-c3ccc(F)cc3F)c2C)C(=O)N1C`, the inhibition is -5%.
